# PubChem BioAssay (NCI)
# Compounds without any hit were thinned out: in the full panel of roughly 79,000, 15% have a hit. Values without a mark were called inactive. Active and inactive are the calls of the source. No stated cut-off is given here; in the data, active means growth inhibition above about 70%; inactive means the rest.
# What was measured:
# [1] = NCI Yeast Anticancer Drug Screen. Data for the rad50 strain (AID 155);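 further: 0% = growth of vehicle-only cultures of the same strain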; conditions: S. cerevisiae rad50 strain growth inhibition, stronger effect = higher value
# How it was run: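 Inhibition values express reduced yeast growth in compound-treated cultures relative to vehicle-treated controls.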
# [2] = NCI Yeast Anticancer Drug Screen. Data for the mec2-1 strain (AID 157); conditions: S. cerevisiae mec2-1 strain, stronger effect = higher value
# How it was run: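 Yeast mec2-1 mutant treated with compound. Readout: growth inhibition vs vehicle controls.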
# [3] = NCI Yeast Anticancer Drug Screen. Data for the sgs1 mgt1 strain (AID 161);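 further: 0% = growth of cultures given vehicle only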; conditions: S. cerevisiae sgs1 mgt1 strain, stronger effect = higher value
# How it was run: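 Mutant yeast exposed to compound; growth scored against vehicle-only wells.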
# [4] = NCI Yeast Anticancer Drug Screen. Data for the cln2 rad14 strain (AID 165);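 further: 0% = growth equal to vehicle treated cultures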; conditions: S. cerevisiae cln2 rad14 strain, stronger effect = higher value
# How it was run: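 cln2 rad14 yeast strain; compound exposure; growth inhibition read vs vehicle controls.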
# [5] = NCI Yeast Anticancer Drug Screen. Data for the bub3 strain (AID 167); conditions: S. cerevisiae bub3 mutant strain, stronger effect = higher value
# How it was run: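 Steps: expose the mutant yeast strain to compound; grow alongside vehicle-treated cultures; measure growth; express inhibition against the vehicle cultures.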
# [6] = NCI Yeast Anticancer Drug Screen. Data for the mlh1 rad18 strain (AID 175); conditions: S. cerevisiae mlh1 rad18 strain growth inhibition, stronger effect = higher value
# How it was run: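 Yeast w/ defined DNA-repair lesions; compound exposure; growth vs vehicle controls → % inhibition.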
# [7] = at 5.0 µM (retest, dose inferred, filed as 0.5)
# [8] = at 50.0 µM (retest, dose inferred, filed as 5.0)
Structure (SMILES),"growth inhibition [1, 7]","growth inhibition [1, 8]",growth inhibition ([1]; at 50.0 µM),"growth inhibition [2, 7]","growth inhibition [2, 8]",growth inhibition ([2]; at 50.0 µM),"growth inhibition [3, 7]","growth inhibition [3, 8]",growth inhibition ([3]; at 50.0 µM),"growth inhibition [4, 7]","growth inhibition [4, 8]",growth inhibition ([4]; at 50.0 µM),"growth inhibition [5, 7]","growth inhibition [5, 8]",growth inhibition ([5]; at 50.0 µM),"growth inhibition [6, 7]","growth inhibition [6, 8]",growth inhibition ([6]; at 50.0 µM)
CC(C)N(CC(=O)c1ccc2cc(Cl)c3ccccc3c2c1)C(C)C,20%,97% (active),99% (active),34%,98% (active),98.6% (active),79% (active),98% (active),98.8% (active),8%,98% (active),98.2% (active),32%,97% (active),98.5% (active),39%,98% (active),98.5% (active)
CC(=O)OC1CCC2(C)C(=CCC3C2CCC2(C)C(C(C)N)CCC32)C1 (stereo not given),8%,98% (active),98.3% (active),18%,98% (active),98.7% (active),18%,98% (active),93% (active),-62%,96% (active),70.8% (active),1%,78% (active),95.8% (active),8%,98% (active),98.1% (active)
CC(O)c1c2c(cc3c1CC1(C3)Cc3cc4c(c(C(C)O)c3C1)CCC4)CCC2 (stereo not given),-18%,98% (active),71.1% (active),-6%,97% (active),81.4% (active),-34%,97% (active),85.9% (active),1%,97% (active),86.7% (active),-50%,97% (active),87.2% (active),-17%,97% (active),88.3% (active)
CCC(C)OC(=O)c1cccc(C)c1 (stereo not given),0%,17%,94.3% (active),-2%,5%,-6.8%,1%,7%,-5.05%,1%,6%,38.5%,2%,23%,6.95%,-3%,12%,2%
CCCCCCCCCCSCCO,30%,88% (active),92.7% (active),51%,92% (active),94% (active),99% (active),93% (active),93.5% (active),78% (active),99% (active),92.3% (active),100% (active),97% (active),92.5% (active),42%,97% (active),92.7% (active)
COc1ccc(-c2n[nH]c(C(F)(F)F)c2N=NN(C)C)cc1OC,97% (active),98% (active),98.9% (active),99% (active),99% (active),99.5% (active),99% (active),99% (active),99.4% (active),99% (active),99% (active),99.4% (active),99% (active),99% (active),99.4% (active),99% (active),99% (active),99.6% (active)
O=c1c(Cl)c(Cl)oc(Cl)c1Cl,42%,98% (active),79.2% (active),30%,99% (active),98.3% (active),45%,99% (active),88% (active),3%,99% (active),94.5% (active),43%,99% (active),98.8% (active),54%,98% (active),97.2% (active)
Oc1cccc(NCSc2ccc(Cl)cc2)c1,-4%,95% (active),93.3% (active),-3%,95% (active),95.2% (active),-9%,95% (active),96.2% (active),-5%,91% (active),92.5% (active),-3%,93% (active),94.1% (active),-1%,91% (active),94% (active)
C=Cc1ccccc1C1(O)C=CC(OC)(OC)C=C1,17%,25%,44%,11%,16%,7.1%,12%,14%,34.5%,17%,31%,-2.15%,8%,9%,44.2%,21%,32%,15.2%
COc1ccc2c(c1)[n+]([O-])c(C(N)=O)c(N)[n+]2[O-],23%,100% (active),99.4% (active),14%,100% (active),99.5% (active),17%,99% (active),99.3% (active),31%,98% (active),99.1% (active),40%,99% (active),98.4% (active),42%,99% (active),99.2% (active)
